Screening results as filed in PubChem BioAssay.
This is a sample that favours compounds with a hit; in the whole collection about 7.7% have one here.
FBPA Giardia inh = inhibitors of Giardia lamblia fructose-1,6-bisphosphate aldolase; A8B2U2; purified Giardia FBPA; Potency, µM (series often up to 59.6 µM), actives largely listed as inhibitors; 290,000 compounds, 0.71% hits; AID 2451; note: nearly all actives have a fitted effect of over 55% in size
Target sequence (A8B2U2 whole entry, looked up): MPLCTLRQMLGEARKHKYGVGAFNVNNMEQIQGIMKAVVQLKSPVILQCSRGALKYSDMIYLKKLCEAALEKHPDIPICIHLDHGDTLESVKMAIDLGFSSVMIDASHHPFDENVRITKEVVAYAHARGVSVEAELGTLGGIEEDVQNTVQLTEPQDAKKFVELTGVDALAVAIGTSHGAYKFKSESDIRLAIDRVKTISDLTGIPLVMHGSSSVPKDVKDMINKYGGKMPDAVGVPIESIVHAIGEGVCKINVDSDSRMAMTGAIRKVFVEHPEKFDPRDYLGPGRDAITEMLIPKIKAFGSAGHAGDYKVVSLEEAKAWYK
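40 nM FBPA preincubated 10 min at RT with compound (up to 57.5 uM final), then substrate plus GAPDH/TPI/NAD/arsenate coupling and diaphorase/resazurin added. Fluorescence read after 20 min at RT, 525/598 nm.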
HCMV inh = blocks human cytomegalovirus replication. 410,000 compounds, 4.5% hits. activity change, negative = inhibition, % at 57.5 µM. HFF cells, HCMV-luciferase reporter, 72 h; active compounds read low. AID 1259415; in the data active = activity change below about -60%; inconclusive = no clear call, values can overlap the other calls; inactive = above about -39%
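Luciferase read-out from HCMV-luciferase-infected HFFs (MOI 1 PFU/cell) 72 h post infection at 37C; compounds added after 16 h cell attachment; activity normalized between buffer-only basal and Salinomycin (10uM) inhibitor controls.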
Tb PYK inh = blocks Trypanosoma brucei pyruvate kinase. TbPYK enzyme, Kinase-Glo Plus ATP luminescence, 45 min. AID 624173. Q57TT1. 410,000 compounds, 0.12% hits. Potency, µM (top dose mostly 76.8 µM), hits mostly inhibitors; note: nearly all actives have a fitted effect of over 50% in size
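Activity of T. brucei pyruvate kinase was followed by Kinase-Glo Plus luminescence after the enzyme reacted 45 min at room temperature with 130 uM ADP (final) and substrate. Test compounds were added before ADP at multiple concentrations.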
RE007 growth inh = less growth of the S. pombe RE007 Vpr strain; S. pombe RE007 Vpr strain, BacTiter-Glo ATP luminescence, 24 h; Potency, µM (highest dose often 92.2 µM), most hits filed as inhibitors; 360,000 compounds, 0.21% hits; AID 651644; active = well fitted falling curve with a large enough effect; inconclusive = small, poorly fitted or top-dose-only effect; inactive = no such curve, though single readings can be large or run the other way; note: nearly all actives have a fitted effect of over 50% in size
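Fission yeast RE007 carrying one integrated HIV-1 vpr copy, seeded at OD 0.01 in PMG+AL medium with 23 nL pinned compound. Grown 24 h at 30 degrees; viability read by BacTiter-Glo luminescence after 5 min.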
FMDV inh = antivirals against foot and mouth disease virus. FMDV antiviral cell-based qHTS. 410,000 compounds, 1.2% hits. AID 1159524. Potency, µM (series often up to 57.9 µM), most hits filed as inhibitors; calls by dose curve; tested in HEK293T cells; note: read-out not given here; nearly all actives have a fitted effect of over 45% in size
Sm TGR block = blocks Schistosoma mansoni thioredoxin glutathione reductase; Q962Y6; 360,000 compounds, 3% hits; purified TGR, DTNB reduction, TNB absorbance 405 nm; Potency, µM (series often up to 114 µM), actives largely listed as inhibitors; note: nearly all actives have a fitted effect of over 60% in size
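Kinetic colorimetric format: TGR-catalysed, NADPH-driven DTNB reduction monitored via TNB absorbance. Enzyme dispensed at 20 nM; compound exposure 15 min at room temperature before reaction start.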
Numbers stand for hits; – = inactive; ? = inconclusive; · = not tested or not shown; ! = not confirmed by another sample. Unless noted, calls come from the whole dose curve; as a rule, active = well fitted curve in the direction sought with a large enough effect; inconclusive = small, poorly fitted or top-dose-only effect, or another doubt; inactive = no such curve, though single readings can be large; an effect the other way counts as inactive or inconclusive.

SMILES | FBPA Giardia inh | HCMV inh | Tb PYK inh | RE007 growth inh | FMDV inh | Sm TGR block
COC(=O)c1cccnc1 | – | · | – | · | · | ·
COC(=O)CCCC1=CC2=C(c3ccccc3)C(=O)C(C)(OC(=O)C3CCCC3)C(=O)C2=CN1CCc1c[nH]c2ccccc12 (stereo unspecified) | ? | – | – | – | – | 8.9µM
CCOc1ccc(NC(=O)c2cc(S(=O)(=O)N3CCCCC3)c[nH]2)cc1 | – | -65! | – | – | – | –
N=c1sccn1Cc1ccc(Cl)cc1Cl | – | – | – | – | – | –
O=C(Nc1nc2ccc(Cl)cc2s1)c1ccc(S(=O)(=O)N2CCCC2)cc1 | · | – | – | · | – | –
Cc1cnc(-n2ncc(C(=O)NCc3cccnc3)c2C)nc1-c1ccc(F)cc1 | · | · | · | · | – | ·
Cn1cnc([N+](=O)[O-])c1NCc1ccccc1 | – | – | – | – | – | –
Cc1ccc(S(=O)(=O)Nc2ccc3c4c(cccc24)CC3)c(C)c1 | · | -70 | – | – | – | ·
COc1ccccc1CNc1nc(-c2ccco2)nn1C(=O)c1ccccc1[N+](=O)[O-] | · | – | – | · | – | 89µM
CCOC(=O)C1=CN(CC)S(=O)(=O)NC1c1ccccc1 (stereo unspecified) | · | -82 | – | – | – | ·
Cc1nnc(N/N=C/c2cc([N+](=O)[O-])c(N3CCC(C)CC3)cc2N2CCC(C)CC2)n1N | 9.98µM | ? | – | – | ? | ?
Cc1cc2nc(N3CCCN(Cc4cccn4-c4ncccn4)CC3)nc(C)c2cc1C | · | · | · | · | – | ·
Cc1ccc(Oc2cc([N+](=O)[O-])cc3c2C(=O)Nc2ccccc2O3)cc1 | – | -78 | – | – | ? | –
CCOC(=O)CSC1=NC(=O)/C(=C\c2ccc(OC(C)=O)cc2)S1 | – | – | – | ? | – | 8.91µM
COc1cc(/C=N/NC(=O)CNC(=O)/C=C/c2ccco2)cc(OC)c1OC | – | – | – | – | – | 50µM
O=C(/C=C/c1ccco1)NC(=S)Nc1ccccc1 | ? | – | – | ? | – | ?
Cc1ccc(OCC(=O)Nc2cc(Cl)ccc2-n2cncn2)c(C)c1 | · | – | – | – | – | ·
O=C(O)CCc1ccc(-c2ccccc2)n1Cc1ccco1 | – | – | – | – | – | 31.6µM
COC(=O)CC1C(=O)NCCN1C(=S)Nc1cc(C)cc(C)c1 (stereo unspecified) | – | – | – | – | – | –
Oc1ccccc1Cn1c(-c2ccccc2O)nc2ccccc21 | – | – | – | – | – | –
COc1ccc(C(=O)C[n+]2cc(-c3ccc(OC)cc3)n3c2CCCC3)cc1 | – | -67 | – | – | ? | –
Cc1cnc(C(=O)Nc2ccccc2-c2ccc(C)o2)cn1 | ? | – | – | – | – | 20µM
Cc1ccc(NS(=O)(=O)c2ccc(CCC(=O)NCc3ccccn3)cc2)cc1 | – | – | – | – | – | ·
Oc1cc(NCc2ccc(F)cc2)cc2cccnc12 | · | -92.7 | – | · | – | –
Cc1ccc(CS(=O)(=O)Cc2ccc(C(=O)NCc3ccccn3)o2)cc1 | – | – | – | – | · | 40µM
SMILES | FBPA Giardia inh | HCMV inh | Tb PYK inh | RE007 growth inh | FMDV inh | Sm TGR block
Cc1sc2ncnc(N3CCC(C(=O)NNC(=O)COc4cccc(C(F)(F)F)c4)CC3)c2c1C | · | – | – | – | 25µM | –
Cc1ccc(-n2c(O)c(C=NCc3ccccn3)c3ccccc3c2=O)cc1 | – | -65 | – | – | – | –
NS(=O)(=O)c1ccc(CNC(=S)Nc2ccc(Cl)c(Cl)c2)cc1 | – | -73.7 | – | – | – | –
Cc1nnc(SCc2cc(=O)c3ccccc3[nH]2)s1 | · | – | – | · | – | –
C/C(=N/NC(=O)c1ccc(Cl)s1)c1ccc(NC(=O)COc2ccc(Cl)cc2)cc1 | – | -77.0 | – | – | – | –
O=C1NC(=O)N(Cc2ccccc2Cl)C(=O)/C1=C/c1cccs1 | – | -97 | ? | – | 22µM | –
